Rows were chosen to be rich in hits. Some 3.5% of all compounds tested hit in one or more screens of this group.
MITF primary: MITF inhibitors, primary screen, biochemical, AlphaScreen, human; Microphthalmia-associated transcription factor (Homo sapiens), O75030; AlphaScreen MITF homodimerization, bead proximity signal; inhibition, % at 2.6 µM; 650,000 tested, 0.91% active; AID 1259374, 2018; in the data active = inhibition above about 50%
TEAD-YAP inh: TEAD-YAP interaction inhibition, primary screen, TEAD-YAP interaction inhibitor project, luminescence, HEK-TIYL cells | 640,000 tested, 1.4% active | inhibition, % at 9.12 µM | TEAD-Gal4/YAP UAS-luciferase luminescence | AID 1259422, 2018; in the data active = inhibition above about 32%
GPR151 ag: activators of human GPR151, primary screen, cell-based, PathHunter beta-arrestin, luminescence | activation, % at 11.2 µM | G-protein coupled receptor 151 (Homo sapiens), Q8TDV0 | 650,000 tested, 1% active | PathHunter beta-arrestin GPR151 cells; in the data active = activation above about 4.9%
FBW7 activator: FBW7 E3 ligase activators, primary screen, biochemical, AlphaScreen, human; F-box/WD repeat-containing protein 7 (Homo sapiens), Q969H0; AlphaScreen FBW7–phospho-cyclin E peptide binding, activator screen; normalized activity (activation), % at 26.1 µM; 650,000 tested, 0.13% active; in the data active = normalized activity above about 1.9%;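 also: purified mutant Fbw7 with reduced substrate affinity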
Target sequence (Q969H0 whole entry, looked up): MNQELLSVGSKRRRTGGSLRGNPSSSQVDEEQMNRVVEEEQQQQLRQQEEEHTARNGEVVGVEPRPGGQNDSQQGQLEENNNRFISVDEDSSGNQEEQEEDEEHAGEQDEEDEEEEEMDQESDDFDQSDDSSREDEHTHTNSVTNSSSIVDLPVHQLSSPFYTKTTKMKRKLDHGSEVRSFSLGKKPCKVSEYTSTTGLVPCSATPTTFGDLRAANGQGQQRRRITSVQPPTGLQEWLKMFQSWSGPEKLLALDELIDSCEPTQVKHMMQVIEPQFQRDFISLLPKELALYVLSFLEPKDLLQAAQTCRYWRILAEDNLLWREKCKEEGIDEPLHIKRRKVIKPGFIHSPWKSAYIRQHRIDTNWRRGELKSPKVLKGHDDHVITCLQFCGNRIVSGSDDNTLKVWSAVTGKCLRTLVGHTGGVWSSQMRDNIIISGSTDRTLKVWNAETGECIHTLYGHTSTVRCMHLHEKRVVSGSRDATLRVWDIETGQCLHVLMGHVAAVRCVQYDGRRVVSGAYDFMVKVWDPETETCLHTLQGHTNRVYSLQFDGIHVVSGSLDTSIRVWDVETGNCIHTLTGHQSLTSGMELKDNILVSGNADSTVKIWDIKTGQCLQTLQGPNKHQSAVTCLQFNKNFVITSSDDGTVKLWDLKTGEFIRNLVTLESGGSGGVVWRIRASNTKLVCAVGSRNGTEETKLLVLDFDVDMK
GPR151 conf act: GPR151 activators, triplicate retest, confirmation, cell-based, PathHunter beta-arrestin, luminescence. shares compounds with GPR151 ag. GPR151 PathHunter beta-arrestin cells, 90 min; % of EA-reagent control over plate median. activation, % at 11.2 µM. 6,700 tested, under 10 active;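 active = mean percent activation across replicates above the confirmation screen cutoff of 4.91%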
GPR119 ag: GPR119 activators in beta-arrestin cells, counter-screen for GPR151 activator project, cell-based, PathHunter beta-arrestin, luminescence, triplicate. shares compounds with GPR151 ag. 90 min; 0 = compound-well median, 100 = enzyme-acceptor control. activation, % at 11.2 µM. 6,700 tested, 0.3% active. AID 1508611, 2020;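 active = mean percent activation in the counterscreen above 29.09%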;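 also: counterscreen on off-target GPR119 to flag nonselective hits from the GPR151 activator screen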
Each line names hits and unclear results; the compound was inactive in the other large screens (follow-up assays come after a bar, where shown).

COc1cccc(-c2csc3ncc(C(=O)NCC(C)C)c(=O)n23)c1	none
O=C(NCC1CCCN(C(=O)C2CCCC2)C1)c1ccc(F)cc1 (stereo not drawn)	GPR151 ag 7.3 | GPR151 conf act inactive | GPR119 ag inactive
COc1cccc(-n2nnc3c(N4CCN(S(=O)(=O)c5cc(F)ccc5F)CC4)ncnc32)c1	GPR151 ag 6.0 | GPR151 conf act inactive | GPR119 ag inactive
O=C(NCC1COC2(CCCC2)O1)c1ccc2ccccc2c1 (stereo not drawn)	none
COc1ccc(/C=C2\Oc3c(ccc(O)c3CN3CCCC3)C2=O)cc1	none
O=CNC(c1ccccc1)c1ccc(Cl)cc1Cl (stereo not drawn)	GPR151 ag 9.9 | GPR151 conf act inactive | GPR119 ag inactive
Cc1ccc(-c2nn(CC(N)=O)c(=O)c3ccccc23)cc1	none
CCCCn1cnc2scc(-c3cccc([N+](=O)[O-])c3)c2c1=O	none
COCCCNC(=O)C1CCC(Cn2c(=O)c3sccc3n(Cc3cccc(C)c3)c2=O)CC1 (stereo not drawn)	GPR151 ag 5.3 | GPR151 conf act inactive | GPR119 ag inactive
O=[N+]([O-])c1ccccc1/C=N/NS(=O)(=O)c1ccc(Cl)cc1	GPR151 ag 14.3 | GPR151 conf act inactive | GPR119 ag inactive
O=[N+]([O-])c1c2n(c(C3CCCC3)nc1=S)CCCCC2	none
Cc1ccc(CNc2ncnc3c2c(-c2ccccc2)cn3-c2ccc(Cl)cc2)cc1	GPR151 ag 8.4 | GPR151 conf act inactive | GPR119 ag inactive
Cc1ccc(Cl)cc1NC(=O)c1c(-c2c(Cl)cccc2Cl)noc1C	GPR151 ag 6.0 | GPR151 conf act inactive | GPR119 ag inactive
CC(C)c1ccc(CN(C(=O)c2cc3ccccc3oc2=O)C2CCS(=O)(=O)C2)cc1 (stereo not drawn)	GPR151 ag 5.6 | GPR151 conf act inactive | GPR119 ag inactive
COc1cc(CO)cc(Cl)c1OCc1ccccc1C#N	GPR151 ag 6.7 | GPR151 conf act inactive | GPR119 ag inactive
CCCCNC(=O)c1csc2nc(-c3ccc(F)cc3)cn12	none
COc1ccc(/C=C(\C#N)C(=O)NCc2cccnc2)cc1OC	GPR151 ag 6.0 | GPR151 conf act inactive | GPR119 ag inactive
COCCCNC(=O)c1cc2c(=O)n3cccc(C)c3nc2n(CCOC)c1=N	GPR151 ag 6.6 | GPR151 conf act inactive | GPR119 ag inactive
O=S(=O)(NCCSc1nnnn1-c1ccccc1)c1ccccc1	GPR151 ag 8.7 | GPR151 conf act inactive | GPR119 ag inactive
CC(C)c1ccc(/C=C2\N=C(c3cccc(I)c3)OC2=O)cc1	none
COc1ccc(C(C)=O)cc1COC(=O)CNS(=O)(=O)c1ccc(C)cc1	none
Cn1c(=O)[nH]c(=O)c2c1nc(N1CCN(c3cccc(Cl)c3)CC1)n2Cc1ccccc1	GPR151 ag 5.3 | GPR151 conf act inactive | GPR119 ag inactive
COc1ccc(OC)c(NC(=O)c2nn(-c3ccc(OC)cc3OC)c(=O)c3ccccc23)c1	GPR151 ag 8.7 | GPR151 conf act inactive | GPR119 ag inactive
COc1ccccc1NC(=O)CN1CCC(c2nc3ccc(C)cc3[nH]2)CC1	none
O=C(Nc1cc(Cl)ccc1Oc1ccc(Cl)c2ccccc12)c1cc(Cl)cc(Cl)c1O	none
COc1ccc(C(=O)OCCCOC(=O)c2ccc(OC)cc2OC)c(OC)c1	GPR151 ag 5.9 | GPR151 conf act inactive | GPR119 ag inactive
CCOc1ccccc1NC(=O)/C=C/c1ccc(OC)cc1	none
O=[N+]([O-])c1ccc(C=Nc2ccc(S(=O)(=O)N3CCCCC3)cc2)cc1	none
Cn1c(Nc2nc3ncnc(NCCOc4ccccc4)c3[nH]2)nc2ccccc21	GPR151 ag 4.9 | GPR151 conf act inactive | GPR119 ag inactive

Source: PubChem BioAssay
